The values that follow come from PubChem BioAssay (NCI).

This experiment can be described thus: NCI Yeast Anticancer Drug Screen. Data for the rad14 strain (AID 159).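 Note: 0% = growth of vehicle-treated control cultures.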 The note with it: S. cerevisiae rad14 strain growth inhibition, hits give high values. The procedure: Growth inhibition of yeast strains with defined genetic alterations is measured as a screen for potential anti-cancer activity. Selected strains with alterations in DNA damage repair or cell cycle control were exposed to compounds and growth inhibition was measured relative to vehicle treated controls. The strain used in this assay is rad14

SMILES strings stand for the structures. The panel holds about 79,000 compounds, 15% with a hit somewhere; the sample as a whole holds those more often. Values without a mark were called inactive. Active and inactive are the calls of the source. Cut-off read from the data, not from the text of the source: active = growth inhibition above about 70%; inactive = the rest.

Consider `O=C(/C=C\c1ccc(Cl)cc1Cl)c1cccs1`, for which the growth inhibition (at 1.2 µM) is -2%; the growth inhibition (at 3.7 µM) was 1%; the growth inhibition (at 11.0 µM) is 5%; the growth inhibition (at 33.0 µM) is 9%; the growth inhibition (at 100.0 µM) is 7%.

`Oc1ccc2ccccc2c1C(c1ccc(Cl)cc1)c1c(O)ccc2ccccc12`: the growth inhibition (at 1.2 µM) is -61%; the growth inhibition (at 3.7 µM) is -54%; the growth inhibition (at 11.0 µM) was -60%; the growth inhibition (at 33.0 µM) was -7%; the growth inhibition (at 100.0 µM) is 84% (active).

Consider `FC(F)(F)c1nc2nc(Cl)c(Cl)nc2n1CCCN1CCOCC1`, for which the growth inhibition is 6% (at 1.2 µM); 11% (at 3.7 µM); 36% (at 11.0 µM); 44% (at 33.0 µM); 53% (at 100.0 µM).

As to `O=[N+]([O-])c1cccc([N+](=O)[O-])c1S(=O)(=O)c1ccccc1`, the growth inhibition is, setting by setting: (at 1.2 µM) -13%; (at 3.7 µM) 0%; (at 11.0 µM) 59%; (at 33.0 µM) 92% (active); (at 100.0 µM) 92% (active).

Take `O=C(O)C1OC1(c1cccc(Cl)c1)c1ccccc1Cl` (stereo not given): the growth inhibition was -19% (at 1.2 µM); -12% (at 3.7 µM); -11% (at 11.0 µM); 75% (active) (at 33.0 µM); 91% (active) (at 100.0 µM).

On to `N/C(=N\OC(=O)NC(Cl)=C(Cl)Cl)c1cc(C(F)(F)F)cc(C(F)(F)F)c1`, for which the growth inhibition by setting is: (at 1.2 µM) -53%; (at 3.7 µM) -36%; (at 11.0 µM) -48%; (at 33.0 µM) 18%; (at 100.0 µM) 96% (active).

On to `Cc1ccc(NC(=O)/C(Cl)=C(\Cl)C(=O)O)cc1C`, for which the growth inhibition runs as follows: (at 1.2 µM) 3%; (at 3.7 µM) 6%; (at 11.0 µM) 26%; (at 33.0 µM) 99% (active); (at 100.0 µM) 99% (active).

In the case of `CC(=O)OCC(=O)C1(O)CCC2C3CCC4CCCCC4(C)C3CCC21C` (stereo not given), the growth inhibition is -31% (at 1.2 µM); -17% (at 3.7 µM); 8% (at 11.0 µM); 60% (at 33.0 µM); 86% (active) (at 100.0 µM).
